# Compound activity deposited in PubChem by National Center for Advancing Translational Sciences (NCATS).
# Most compounds without a hit are left out; they make up all but 21% or so of the library.
# Shiga inhibitor: inhibitors of Shiga toxin in Vero cells | AID 2315 | inhibition, % at 38.7 µM | Vero cells, Shiga toxin protein synthesis inhibition reporter | 290,000 tested, 9.2% active; in the data active means inhibition mostly above about 28%, no sharp cut-off; inactive means mostly below about 43%; further: 0% is about no effect
# Pf growth 96h: inhibits malaria parasite growth, 96 h | 320,000 tested, 6.9% active | P. falciparum luciferase reporter growth, 96 h | AID 504834 | Potency, µM (highest dose often 28.7 µM), for the others: at the top dose activity change, negative = inhibition, actives largely listed as inhibitors; further: potency means the concentration at half of the fitted maximal effect; on the % scale 0 is the no-effect control and ±100 the full control effect
#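 Two-generation exposure (96 h) targets delayed-death phenotype. Reporter parasites carrying integrated firefly luciferase, in red cells at 2% hematocrit and 0.05% parasitemia final, kept at 37 C, 5% CO2; luminescence loss indicates inhibition.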
# Cycloheximide cs: affects cycloheximide protein synthesis inhibition readout, counter-screen | cell reporter, cycloheximide protein synthesis inhibition counterscreen | max response, % | 300,000 tested, 12% active; in the data active means max response mostly above about 13%, no sharp cut-off; inactive means mostly below about 14%; further: read at 38.3 µM for the half of the compounds with a filed dose; 0% is about no effect
# Pf growth 48h: inhibits P. falciparum growth in the first generation, 48 h; P. falciparum luciferase growth in erythrocytes, 48 h; Potency, µM (titrated, usually from 28.7 µM), for inactives: at the highest dose activity change, negative = inhibition, hits mostly inhibitors; AID 504832; 310,000 tested, 5.9% active; further: potency means the concentration at half of the fitted maximal effect; on the % scale 0 is the no-effect control and ±100 the full control effect
#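 Growth was read as firefly luciferase luminescence after a 48 h, 37 C, 5% CO2 exposure of compounds to reporter-bearing P. falciparum cultures (0.1% parasitemia, 2% hematocrit final) in Albumax-supplemented RPMI 1640.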
# Starred values were filed as active, the others as inactive; i = inactive; ? = inconclusive; . = no result given; + = active, no number. Unless noted, the call rests on the fitted dose curve; in most records, active means well fitted inhibition curve with a large enough effect; inconclusive means small, poorly fitted or top-dose-only effect, or another doubt; inactive means no such curve, though single readings can be large or run the other way.
SMILES,Shiga inhibitor,Pf growth 96h,Cycloheximide cs,Pf growth 48h
Cc1[nH]c2ccccc2c1Cc1nnc(SCc2ccccc2)o1,-16,?,-1,.
CC[C@H](C)[C@@H](C(=O)NCCCCCCCCCCC(=O)N1CCN(C(=O)OC(C)(C)C)CC1)n1cc(CCCCCNC(=O)OC(C)(C)C)nn1,.,1µM*,.,1.5µM*
Cc1nn(-c2ccccn2)c2c1C(c1ccccc1Cl)C1=C(N2)c2ccccc2C1=O (stereo unspecified),-5,12µM*,-1,?
Cc1cc(C(C)(C)C)cc(C)c1S(=O)(=O)N1CCN(C(=O)c2cc([N+](=O)[O-])c[nH]c2=O)CC1,1,?,-4,?
O=C(NCC(=O)N(c1ccccc1F)C(C(=O)NC1CCCC1)c1cccnc1)c1ccco1 (stereo unspecified),-9,?,-2,19%
CCOC(=O)C1(CCCc2ccccc2)CCN(C(=O)C2CCCO2)CC1 (stereo unspecified),-20,33%,12,?
c1ccc2c(c1)nc1n2CCN1CCN1CCCC1,-5,21%,1,30%
COc1cc(OC)cc(C(=O)N2CCCC(Nc3ccc(F)cc3)C2)c1 (stereo unspecified),-9,0%,1,-3%
CCOC(=O)C1CCN(C(=O)Nc2ccc3nc(-c4ccco4)c(-c4ccco4)nc3c2)CC1,39,?,-2,10µM*
COc1ccc(N(C)C(=O)C2CCN(S(=O)(=O)c3cccc4nonc34)CC2)c(OC)c1,-5,9.3µM*,-4,?
O=C(CSc1ncnc2c1oc1ccccc12)c1cccs1,42*,114%,23*,55%
Cc1ccc(C(=O)/C=C/Nc2ccc(S(=O)(=O)Nc3cc(C)nc(C)n3)cc2)cc1,29,1%,29*,?
COc1ccccc1N(C(=O)CNS(=O)(=O)c1ccccc1)C(C(=O)NCc1ccco1)C(C)C (stereo unspecified),-14,5.2µM*,2,?
CN(C)C(=S)SSC(=S)N(C)C,12,0.76µM*,23*,0.85µM*
Cc1nn(-c2ccc(Cl)cc2)c(NC(=O)C(C)C)c(-c2ccccc2)c1=O,5,3%,0,24%
COc1cccc(/C=N/NC(=O)c2c(C)nc3ccc(Br)cn23)c1O,38,1%,13,12µM*
Cc1ccc(Cn2c(=O)n(C)c(=O)c3sccc32)cc1,19,20%,-1,86%
CCCCc1c(O)cc(C)[nH]c1=O,4,26%,-1,-17%
CCCN1C(=O)/C(=C\c2ccncc2)SC1=Nc1ccccc1,-13,?,-7,12µM*
COCCN(CCOC)C(=O)c1ccc(CSc2nc3ccccc3s2)cc1,53*,-1%,32*,32%
Cc1cc(NC(=O)COC(=O)CCNS(=O)(=O)c2ccccc2)n(-c2ccccc2)n1,.,23%,.,-11%
Cc1nnc(C)c2c(C)n(C(C)c3ccccc3)c(C)c12 (stereo unspecified),-19,-8%,-1,8.3µM*
Cc1ccc(NC(=S)N/N=C/c2ccc([N+](=O)[O-])s2)cc1,+,31%,47*,9.3µM*
CC1C/C(=C/c2ccccn2)C(=O)/C(=C/c2ccccn2)C1 (stereo unspecified),-9,?,10,2.6µM*
O=C(Nc1cccc(S(=O)(=O)N2CCCCC2)c1)c1cccs1,23,-20%,-3,-18%
SMILES,Shiga inhibitor,Pf growth 96h,Cycloheximide cs,Pf growth 48h
COc1cccc(C(=O)Nc2cc(OC)ccc2NC(=O)c2ccco2)c1,-28,?,-2,-17%
Cc1ccc2nc(-c3ccccn3)cc(C(=O)N3CCN(c4ncccn4)CC3)c2c1,-3,2.6µM*,-2,22%
Cc1ccc(-c2cnn(-c3cccc([N+](=O)[O-])c3)c2N)cc1,103*,100%,46*,202%
Cc1cc(C)c(NC(=O)CCCCCNC2CCCCC2)c(C)c1,-4,13µM*,-3,4%
O=C(O)C1CCCCC1C(=O)NC1C2CC3CC(C2)CC1C3 (stereo unspecified),11,359%,-1,-5%
CC(=O)Nc1ccc2nc(-c3ccccn3)[nH]c2c1,74*,?,46*,100%
c1ccc(Nc2nc(N3CCCCC3)nc(N3CCCCC3)n2)cc1,-19,9.3µM*,-2,.
CCCCCCCSc1nnc(N)s1,44*,64%,14*,-7%
Cc1nc2sc(-c3ccccc3)nn2c(=O)c1Br,94*,-15%,56*,113%
CC1CCC2(CC1)NC(=O)N(CC(=O)NC(=O)NC1CCCC1)C2=O (stereo unspecified),-14,13µM*,-2,-14%
COc1ccccc1C(=O)NCC(=O)N/N=C/c1cc(Br)ccc1OC(=O)/C=C\c1ccco1,33,?,-4,38%
CCn1c(CNc2ccc(C(=O)O)cc2)nc2ccccc21,-2,3%,-7,10%
Nc1nnc(SCCCC(=O)c2ccccc2)s1,-21,23%,23*,35%
Cc1ccc([N+](=O)[O-])cc1NC(=O)CNC1CCCCC1,-1,-12%,-2,12µM*
O=C(NCCc1ccccc1)N1CCCC(CNS(=O)(=O)Cc2ccccc2)C1 (stereo unspecified),22,19%,14*,2%
CN(C)S(=O)(=O)Nc1ccc2c(c1)Cc1ccccc1-2,107*,.,29*,57%
O=C(CCc1ccccc1)NC(=S)Nc1ccccc1[N+](=O)[O-],33,?,12,25%
O=C(NCc1n[nH]c(=O)c2ccccc12)C1CC(=O)N(c2ccccc2)C1 (stereo unspecified),.,0%,.,27%
Cc1ccc2nc(NC(=O)CSc3nncc(=O)n3N)sc2c1,18,38%,34*,79%
COc1cccc(NC(=O)c2cc3cccc(OC)c3o/c2=N\O)c1,109*,36%,81*,185%
CCC(C)Sc1nnc(NS(=O)(=O)Cc2ccccc2)s1 (stereo unspecified),22,?,15*,-13%
CCOC(=O)C1(Cc2cccc(Cl)c2)CCCN(C(=O)c2cc(C)[nH]n2)C1 (stereo unspecified),-12,-6%,-3,?
O=C(CCCC(=O)c1ccccc1)NCCc1ccccc1,2,6%,8,-7%
Cc1ccc(OCCNC(=O)CCC(=O)N2CCOCC2)cc1,.,35%,.,54%
OC(CN1CC=C(/C=C/c2ccc(Br)cc2)CC1)c1ccccc1 (stereo unspecified),-6,-29%,-2,?
CCOc1ccc2c(c1)C(=O)C(=O)N2CC1COc2ccccc2O1 (stereo unspecified),-7,-6%,-3,?
O=C(Nc1ccc2c(c1)OCCO2)C1CCC1,28,.,21,54%
N#C/C(=C\c1ccc(-c2ccc(C(=O)O)cc2)o1)C(=O)NCC1CCCO1 (stereo unspecified),-4,0%,8,6%
